Screening results: PubChem, National Center for Advancing Translational Sciences (NCATS)
Shiga inhibitor: A qHTS for Small Molecule Inhibitors of Shiga Toxin | Vero cells, Shiga toxin protein synthesis inhibition reporter | inhibition, % at 38.7 µM | 290,000 tested, 9.2% active | AID 2315, 2010; in the data active = inhibition mostly above about 28%, no sharp cut-off; inactive = mostly below about 43%
Sm TGR inh: qHTS Assay for the Inhibitors of Schistosoma Mansoni Peroxiredoxins; 360,000 tested, 3% active; Potency, µM (top dose mostly 114 µM), actives largely listed as inhibitors; Schistosoma mansoni thioredoxin glutathione reductase (TGR), Q962Y6; purified TGR, DTNB reduction, TNB absorbance 405 nm; also: nearly all actives have a fitted effect of over 60% in size
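TGR 20 nM + NADPH 100 uM (dispensed conc.), cpd preinc 15 min RT; start with NADPH (500 uM addition) then DTNB (15 mM addition). Kinetic TNB absorbance, 405 nm filter. Four-parameter Hill fit across titration.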
CHX counter-1: Cycloheximide Counterscreen for Small Molecule Inhibitors of Shiga Toxin; cell reporter, cycloheximide protein synthesis inhibition counterscreen; max response, %; 300,000 tested, 12% active; in the data active = max response mostly above about 13%, no sharp cut-off; inactive = mostly below about 14%; also: read at 38.3 µM for the half of the compounds with a filed dose
Pf growth 96h: Primary qHTS for delayed death inhibitors of the malarial parasite plastid, 96 hour incubation. P. falciparum luciferase reporter growth, 96 h. Potency, µM (titrated, usually from 28.7 µM), most hits filed as inhibitors. 320,000 tested, 6.9% active. AID 504834, 2011
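P. falciparum expressing integrated firefly luciferase grown in erythrocytes (2% hematocrit, 0.05% parasitemia final) with compounds for 96 hours at 37 C, 5% CO2. Growth inhibition read as loss of luminescence after adding luciferase detection reagent.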
NS1 function inh: qHTS Assay for Inhibitors of Influenza NS1 Protein Function. Potency, µM (doses to about 46.1 µM). AID 2326, 2010. 270,000 tested, 0.4% active; calls by dose curve; also: actives are rising curves; nearly all actives have a fitted effect of over 50% in size
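Recovery from NS1-induced slow growth read by OD600 in budding yeast switched to galactose assay medium (pH 6.0, -URA) at 1:100 dilution. Compound 23 nl per well; the matching strain lacking NS1 serves as control.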
Pf growth 48h: Primary qHTS for delayed death inhibitors of the malarial parasite plastid, 48 hour incubation; P. falciparum luciferase growth in erythrocytes, 48 h; Potency, µM (doses to about 28.7 µM), actives largely listed as inhibitors; 310,000 tested, 5.9% active
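In quantitative HTS format, infected erythrocytes bearing luciferase-reporter parasites were treated for a single generation at 37 C. Luminescence after adding detection reagent served as the growth measure.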
CHX counter-2: Cycloheximide Counterscreen for Small Molecule Inhibitors of Shiga Toxin (Confirmatory). shares compounds with Shiga inhibitor. Cycloheximide counterscreen, protein synthesis reporter, Shiga toxin assay. Potency, µM (series often up to 38.3 µM), most hits filed as activators. 510 tested, 3% active; calls by dose curve
Large screens that a line does not name were inactive (follow-up assays come after a bar, where shown). Shown are actives, neighbours in structure and some others; about 21% of the full set was active somewhere. Unless noted, calls follow the shape of the dose curve; as a rule, active = well fitted curve in the direction sought with a large enough effect; inconclusive = small, poorly fitted or top-dose-only effect, or another doubt; inactive = no such curve, though single readings can be large; an effect the other way counts as inactive or inconclusive.

CCOc1cc(CN2CCCCCC2)ccc1OC	none
CCOC(=O)c1c(C)[nH]c(C)c1S(=O)(=O)N(C)CC(=O)Nc1cccc(C)n1	none
O=C(O)CCc1ncc(C(F)(F)F)cc1Cl	none (no result: Pf growth 48h)
Cc1ccc2c(c1)NC(=O)C(CC(=O)Nc1cc(Cl)ccc1C)O2 (centres undefined)	none (no result: Shiga inhibitor, CHX counter-1, Pf growth 96h, NS1 function inh, Pf growth 48h)
CCOC(=O)c1nn(-c2c(C)n(C)n(-c3ccccc3)c2=O)cc1O	none
COc1cc(-n2nnnc2SC)c(OC)cc1Cl	Shiga inhibitor 47.2 (no result: Sm TGR inh) | CHX counter-2 inactive
Cc1nnc(SCc2c(Cl)cccc2[N+](=O)[O-])s1	Pf growth 96h inconclusive (no result: NS1 function inh)
CCC(C)(C)NC(=O)C1CCC(CNS(=O)(=O)c2ccc3c(c2)CC(C)N3C(C)=O)CC1 (centres undefined)	none (no result: Shiga inhibitor, CHX counter-1, Pf growth 96h, NS1 function inh, Pf growth 48h)
Cc1c(OC(C)C(=O)NC(Cc2c[nH]c3ccc(O)cc23)C(=O)O)ccc2c1oc(=O)c1ccccc12 (centres undefined)	Pf growth 96h inconclusive
COC(=O)c1c(NC(=O)c2ccn(C)n2)sc2c1CCC2	Shiga inhibitor 40.0 | CHX counter-2 inconclusive
CN(C)S(=O)(=O)N1CCN(C(=O)c2ccc3c(c2)OCO3)CC1	none
COc1ccc(NC(=S)NC(=O)/C=C/c2cccs2)cc1	none (no result: NS1 function inh)
Cc1ccc(NC(=O)c2cccc(N3C(=O)C4C5C=CC(C5)C4C3=O)c2)cc1C (centres undefined)	Shiga inhibitor 17.5, Pf growth 96h 11.7µM | CHX counter-2 inactive
O=C/C=C/c1ccccc1	Shiga inhibitor 63.9 (no result: Sm TGR inh, NS1 function inh) | CHX counter-2 inconclusive
COc1ccc(OCC(=O)NCCc2c[nH]c3ccccc23)cc1	none
COc1cc(C2C(S(=O)(=O)c3ccccc3)CON2C)ccc1OCc1ccc(F)cc1 (centres undefined)	Shiga inhibitor 42.7 | CHX counter-2 inactive
O=C(NC1CCCCC1)C(c1ccc2ncccc2c1)N(Cc1ccc(F)cc1)C(=O)c1ccc2c(c1)OCCO2 (centres undefined)	Pf growth 96h 10µM, Pf growth 48h inconclusive
COc1cccc(C(=O)NNC(=O)C2CC(C)=C(C)CC2C(=O)O)c1 (centres undefined)	Shiga inhibitor 36.5 | CHX counter-2 inactive
CCCNC(=O)c1ccc2snnc2c1	Shiga inhibitor 29.4, Pf growth 96h inconclusive | CHX counter-2 inactive
O=C(/C=C\c1ccco1)Nc1nc(-c2ccc3ccccc3c2)cs1	Shiga inhibitor 58.1 | CHX counter-2 inactive
N#Cc1cc2c(nc1SCC(=O)Nc1cc(Cl)ccc1Cl)C1CCN2CC1	Shiga inhibitor 48.3, Pf growth 96h inconclusive, Pf growth 48h inconclusive | CHX counter-2 inconclusive
CC(=O)Nc1cccc(NC(=O)CSc2nc3ccccc3o2)c1	Shiga inhibitor 25.1, Pf growth 96h inconclusive | CHX counter-2 inactive
CC1=C(C(=O)OCC(C)C)C(c2cc3c(cc2Br)OCO3)NC(=O)N1C (centres undefined)	Pf growth 48h 10.4µM
CCN(CC)CCCN1C(=O)C(=O)/C(=C(/O)c2ccc3c(c2)CC(C)O3)C1c1cccnc1 (centres undefined)	Pf growth 96h 1.5µM
O=C(/C=C/c1ccc(Cl)cc1)N1CCN(Cc2ccccc2)CC1	Shiga inhibitor 25.1, Pf growth 96h inconclusive (no result: Pf growth 48h) | CHX counter-2 inactive
Cc1ccc(-n2c(=O)c3c4c(sc3n(CC(=O)Nc3ccccc3C)c2=O)CCCCC4)cc1C	none (no result: Shiga inhibitor, CHX counter-1, Pf growth 96h, NS1 function inh, Pf growth 48h)
O=C(CCn1cnnn1)Nc1ccccc1	Shiga inhibitor 21.9 (no result: NS1 function inh) | CHX counter-2 inactive
COc1ccc(OC)c(NC(=O)N2CCCC(CNS(=O)(=O)c3cccs3)C2)c1 (centres undefined)	Pf growth 48h inconclusive
O=C(CN1CCN(c2ccccn2)CC1)Nc1ccc(Cl)c(C(F)(F)F)c1	none
N=c1c(S(=O)(=O)c2ccc(Cl)cc2)cc2c(=O)n3ccccc3nc2n1C1CCCCC1	Shiga inhibitor active, Pf growth 96h inconclusive | CHX counter-2 inactive
O=C(Nc1ccccc1)c1ccc(S(=O)(=O)N2CCOCC2)cc1	Shiga inhibitor 53.2 (no result: Pf growth 96h) | CHX counter-2 inactive
CCCOC(=O)c1ccc(NC(=O)CSC2=Nc3ccccc3C3CC=NN23)cc1 (centres undefined)	none (no result: Pf growth 48h)
Cc1cc(N/C=C\c2nnnn2-c2ccccc2)no1	Shiga inhibitor 29.8 | CHX counter-2 inconclusive
CN(C(=O)c1ccc2c(=O)n3c(nc2c1)CCCCC3)c1ccccc1	Shiga inhibitor active | CHX counter-2 inactive
S=c1[nH]nc(-c2ccc(Br)cc2)n1-c1ccc(Br)cc1	none
Cc1cccc(-c2c3c(=O)n(C)c(=O)n(C)c3c3c(C)nc4ccccc4n23)c1	none (no result: Shiga inhibitor, CHX counter-1, Pf growth 96h, NS1 function inh, Pf growth 48h)
CCc1ccc(C(=O)COC(=O)CNC(=O)COc2ccccc2)cc1	none
O=C(CCl)N1N=C(c2ccco2)CC1c1cccs1 (centres undefined)	Sm TGR inh 3.2µM, Pf growth 96h inconclusive, Pf growth 48h 12µM
Cc1ccccc1S(=O)(=O)Nc1ncnc2ccccc12	Shiga inhibitor 32.9 | CHX counter-2 inactive
Cc1ccc(CNC(=O)CCCCn2c(=O)c3ccccc3n(Cc3ccc(Cl)cc3)c2=O)cc1	none (no result: Shiga inhibitor, CHX counter-1, Pf growth 96h, NS1 function inh, Pf growth 48h)
O=C(Cn1cc(S(=O)(=O)c2ccccc2)c(=O)c2cc3c(cc21)OCO3)Nc1ccccc1	none (no result: Shiga inhibitor, CHX counter-1, Pf growth 96h, NS1 function inh, Pf growth 48h)
COC1CCN(Cc2c(C(=O)N3C[C@@H](C)O[C@@H](C)C3)nc3ccc(Cl)cn23)CC1	none
N#Cc1nc(COc2ccc(Cl)cc2)oc1N1CCCCCC1	Pf growth 48h inconclusive (no result: Pf growth 96h)
Nc1ccccc1C(=O)NCc1ccc(Cl)cc1	none
COc1ccc(-c2cc(-c3ccccc3O)[nH]n2)cc1OC	Shiga inhibitor 81.0 | CHX counter-2 2.52µM
Cc1cccc(OCCCC(=O)Nc2ccc(Br)cc2)c1	none
c1ccc(OCCCn2ccnc2)cc1	Shiga inhibitor 41.7 | CHX counter-2 inactive
COc1ccccc1-n1c(=O)c(C#N)c(-c2ccc([N+](=O)[O-])cc2)c2cc(C(=O)c3ccccc3O)cnc21	Pf growth 96h 1.85µM, Pf growth 48h 2.62µM
Cc1sc(NC(=O)COc2cccc(-n3cnnn3)c2)c(C#N)c1C	Shiga inhibitor 75.2 | CHX counter-2 inactive
COc1ccc(NC(=O)c2c(Cl)n(C)c3ccccc23)cc1	Shiga inhibitor 40.3 | CHX counter-2 12.6µM
COc1ccc(C(=O)Nc2nc3ccccc3s2)cc1	none
Cc1nc(-c2ccc(S(=O)(=O)N3CCN(c4cccc(Cl)c4)CC3)cc2)co1	none (no result: Shiga inhibitor, CHX counter-1, Pf growth 96h, NS1 function inh, Pf growth 48h)
Cc1ccc(CN2C(=O)c3ccccc3NC23CCN(Cc2ccccc2)CC3)cc1	Pf growth 96h inconclusive, Pf growth 48h inconclusive (no result: NS1 function inh)
CC(=O)c1ccc(N2CCN(CC(=O)N(CC(C)C)c3c(N)n(CC(C)C)c(=O)[nH]c3=O)CC2)cc1	CHX counter-1 12 (no result: NS1 function inh)
COc1ccccc1C(=O)NC(=O)CSc1nnc(C)s1	none
CC(=O)c1sc(-c2ccccn2)nc1C	Shiga inhibitor 32.2, Pf growth 96h inconclusive (no result: NS1 function inh) | CHX counter-2 inactive
